High-throughput results deposited in PubChem by several laboratories.
Shown are actives, neighbours in structure and some others; about 2.5% of the full set was active somewhere.
HIV Env fusion: HIV envelope-mediated fusion inhibition; HeLa-JRFL Env/CEM21 cell fusion, luciferase; inhibition, % at 12.3 µM; 360,000 tested, 1.1% active;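 active = mean replicate inhibition score of at least 50 and every replicate individually at or above 50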
CFTR F508del cor: correctors of CFTR F508del function in bronchial epithelial cells | AID 720511 | CFBE cells, YFP halide quenching; stimulated with forskolin plus potentiator P3; % fluorescence drop versus neutral controls | 350,000 tested, 0.36% active | activity (quench increase), % at 7.58 µM;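 active = mean added fluorescence quench of at least 8% versus neutral control, with both replicates also reaching 8%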;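 also: cells transiently co-express mutant CFTR-F508del with the halide-sensitive YFP; corrector assay measuring rescue of mutant channel to the surface after 24 h compound exposure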
PAX8 inh HTS: lowers PAX8-driven luciferase in RMG-I cells. RMG-I TPO-luciferase reporter, SteadyGlo, 24 h. inhibition, % at 12.6 µM. 360,000 tested, 1.2% active. AID 652154;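 active = mean replicate inhibition at least 60% with every replicate also reaching 60%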;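 also: luciferase light reporting Pax8 driven TPO promoter activity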
FXN GAA850 act: activators of GAA850 frataxin (FXN) promoter; HEK293 lucGAA850 FXN promoter luciferase reporter, 24 h; percent of 10 µM SAHA response; activation, % at 6 µM; 360,000 tested, 0.56% active;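 active = activation above the average of all compounds screened plus 3 SD, cutoff fixed separately per campaign, cut at about 7.5% in these data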
EWS-Fli block: inhibitors of EWS/Fli oncoprotein transcriptional activity. A673 NR0B1-luciferase reporter, viability-normalised. AID 651661. inhibition, % at 12.6 µM. 350,000 tested, 0.67% active;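 active = mean inhibition of at least 50% after viability correction, with every replicate also passing that limit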;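 also: firefly luciferase signal divided by Alamar Blue viability fluorescence both relative to DMSO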
GAA30 counter: GAA30 FXN promoter activation counter-screen. shares compounds with FXN GAA850 act. HEK293 lucGAA30 FXN promoter luciferase, 24 h; DMSO = 0%, 5 µM ipriflavone = 100%. activation, % at 6 µM. 1,900 tested, 66% active;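 active = mean activation above the mean of solvent-only control wells plus 3 SD, cut at about 22% in these data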;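 also: counterscreen of GAA850 promoter hits where activity marks nonselective or luminescence artifacts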
GAA850 confirm: GAA850 FXN promoter activation confirmation; HEK293 lucGAA850 FXN promoter luciferase reporter, 24 h; 100% = activation by SAHA; activation, % at 6 µM; AID 588351; 1,900 tested, 86% active; shares compounds with FXN GAA850 act;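 active = mean activation above a set limit taken from the primary screen, cut at about 8% in these data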
DNA binding: small molecule DNA binding by fluorescence polarization; shares compounds with EWS-Fli block; salmon sperm DNA acridine orange fluorescence polarization; AC35, µM (highest dose often 68 µM); 640 tested, 2% active;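 active = fitted curve reaches a 35% signal fall AC35 below twice the sample's top valid tested dose, actives reach about 48 µM in these data; inactive = the rest, including activity in the rising direction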;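 also: lower polarization ratio signals compound binding to DNA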
Large screens that a line does not name were inactive (follow-up assays come after a bar, where shown).

Clc1ccccc1CSc1ncn(-c2ccccc2)n1	FXN GAA850 act 8.4 (no result: CFTR F508del cor, PAX8 inh HTS, EWS-Fli block) | GAA30 counter 104 | GAA850 confirm 35
CCCC(=O)NC(=S)Nc1cccc(Cl)c1N1CCCCC1	none (no result: CFTR F508del cor, PAX8 inh HTS, EWS-Fli block)
N#CC1=C(N)Oc2cc(N)ccc2C1c1cccc(F)c1 (centres undefined)	CFTR F508del cor 10, EWS-Fli block 53 | DNA binding inactive
CN=c1scc(-c2cccs2)n1/N=C/c1ccccc1O	HIV Env fusion 57, PAX8 inh HTS 118, EWS-Fli block 93 (no result: CFTR F508del cor) | DNA binding inactive
CN(C)c1ccc2c(c1)OC(N)=C(C#N)C2c1cccc(F)c1 (centres undefined)	none (no result: HIV Env fusion, CFTR F508del cor, PAX8 inh HTS, EWS-Fli block)
NC(Cc1ccc(C(F)(F)F)cc1)c1csc(NC(=O)Nc2ccccc2Cc2ccccc2)n1 (centres undefined)	HIV Env fusion 82.0, FXN GAA850 act 14.6, EWS-Fli block 55.7 | GAA30 counter inactive | GAA850 confirm 15.5 | DNA binding inactive
C[C@H]1CCCCO[C@@H](CN(C)C(=O)Nc2ccc3c(c2)OCO3)[C@@H](C)CN([C@@H](C)CO)C(=O)c2cc(NS(=O)(=O)c3cn(C)cn3)ccc2O1	none (no result: PAX8 inh HTS, FXN GAA850 act)
CCOc1ccc(NC(=O)C(=O)N/N=C\c2ccc(CNS(=O)(=O)c3ccccc3)o2)cc1	EWS-Fli block 86.5 (no result: CFTR F508del cor) | DNA binding inactive
Cc1noc(C)c1NC(=O)Nc1ccc2c(c1)CC(=O)N([C@@H](C)CO)C[C@@H](C)[C@H](CN(C)C(=O)NC(C)C)O2	none (no result: FXN GAA850 act)
CC(NC(=O)c1cc(S(=O)(=O)N(C)C)ccc1N1CCCC1)C1CC2CCC1C2 (centres undefined)	HIV Env fusion 72, FXN GAA850 act 11 | GAA30 counter 31 | GAA850 confirm 13
COC(=O)c1c(-c2ccc(F)cc2)csc1NC(=O)c1ccco1	FXN GAA850 act 9.6 (no result: HIV Env fusion, CFTR F508del cor, PAX8 inh HTS, EWS-Fli block) | GAA30 counter 91 | GAA850 confirm 38
C[C@@H]1CCCCO[C@@H](CN(C)C(=O)c2ccncc2)[C@@H](C)CN([C@@H](C)CO)C(=O)c2cc(NC(=O)C3CCCCC3)ccc2O1	none (no result: FXN GAA850 act)
Cc1c(CCOC(=O)CC23CC4CC(CC(C)(C4)C2)C3)sc[n+]1CC(=O)c1ccccc1	HIV Env fusion 68.7, FXN GAA850 act 9.7, EWS-Fli block 76.2 | GAA30 counter inactive | GAA850 confirm 14.2 | DNA binding inactive
COc1ccc(-c2cc(C(=O)N3CCN(c4ccccn4)CC3)c3ccccc3n2)cc1	none (no result: CFTR F508del cor, PAX8 inh HTS, EWS-Fli block)
COCC#Cc1cnc2c(c1)C(=O)N([C@@H](C)CO)C[C@H](C)[C@@H](CN(C)C(=O)c1ccc3c(c1)OCO3)O2	none (no result: PAX8 inh HTS, FXN GAA850 act)
O=[N+]([O-])c1ccc(Sc2ccncn2)c([N+](=O)[O-])c1	PAX8 inh HTS 105, FXN GAA850 act 71 | GAA30 counter inactive | GAA850 confirm 97
COc1ccc(CN(C)C[C@@H]2Oc3ccc(NC(=O)Nc4ccc(C(F)(F)F)cc4)cc3CC(=O)N([C@@H](C)CO)C[C@@H]2C)cc1	none (no result: FXN GAA850 act)
CCOCCCNC(=O)/C(C#N)=C/c1ccc([N+](=O)[O-])o1	FXN GAA850 act 11 | GAA30 counter inactive | GAA850 confirm inactive
C[C@H](CO)N1C[C@H](C)[C@H](CN(C)S(C)(=O)=O)Oc2ccc(NC(=O)CCCN(C)C)cc2CC1=O	none (no result: HIV Env fusion, FXN GAA850 act)
O=C(O)c1ccc(N/N=C/c2ccc(OC(=O)c3cccc(Cl)c3)cc2)cc1	PAX8 inh HTS 86.1, EWS-Fli block 64.1 | DNA binding inactive
CCNC(=O)[C@@H]1[C@@H](CO)[C@@H]2Cn3c(ccc(C4=CCCCC4)c3=O)[C@H]1N2CC	none (no result: HIV Env fusion, PAX8 inh HTS, FXN GAA850 act, EWS-Fli block) | DNA binding inactive
COc1ccc(NC(=O)N(C)C[C@H]2Oc3c(NC(=O)CCCCCC(=O)Nc4ccccc4N)cccc3C(=O)N([C@@H](C)CO)C[C@H]2C)cc1	none (no result: HIV Env fusion, FXN GAA850 act)
C[C@@H]1CN([C@H](C)CO)C(=O)c2cc(NC(=O)CCCCCC(=O)Nc3ccccc3N)ccc2O[C@@H]1CN(C)Cc1ccc(Cl)c(Cl)c1	EWS-Fli block 69 (no result: HIV Env fusion, PAX8 inh HTS, FXN GAA850 act) | DNA binding inactive
O=C(O)c1cccc(N/N=C/c2ccc(OC(F)(F)F)cc2)c1	EWS-Fli block 73.7 | DNA binding inactive
CN(C)S(=O)(=O)c1cccc(NC(=O)COc2ccccc2C(=O)Nc2ccccc2)c1	none (no result: HIV Env fusion)
COC(=O)C[C@@H]1CC[C@@H]2[C@H](COc3ccc(NC(=O)c4cc(C)on4)cc3C(=O)N2C)O1	CFTR F508del cor 14.0, EWS-Fli block 60.1 (no result: HIV Env fusion, FXN GAA850 act) | DNA binding inactive
COc1ccc(N2C(=O)NC(NC(=O)C(C)(C)C)(C(F)(F)F)C2=O)cc1 (centres undefined)	FXN GAA850 act 9.2 | GAA30 counter inactive | GAA850 confirm 8.2
O=[N+]([O-])c1cccc(N/N=C/c2cccc(O)c2O)c1	FXN GAA850 act 8.7 | GAA30 counter 67.3 | GAA850 confirm 29.6
CO[C@H]1CN(C)C(=O)c2cc(NC(=O)Nc3ccccc3F)ccc2OC[C@@H](C)N(CC2CC2)C[C@@H]1C	none (no result: HIV Env fusion, FXN GAA850 act)
CCc1ccc(N2C=C(C(=O)OC)C(c3ccc(OC)cc3)C(C#N)=C2N)cc1 (centres undefined)	EWS-Fli block 54 (no result: FXN GAA850 act) | DNA binding inactive
CC(C)(C)C(=O)Cn1ncc(Cl)c(Cl)c1=O	FXN GAA850 act 9.0, EWS-Fli block 75.2 | GAA30 counter inactive | GAA850 confirm inactive | DNA binding inactive
COc1ccccc1C(=O)Nc1ccc2c(c1)OC[C@@H](C)N(C)C[C@H](C)[C@@H](OC)CN(C)C2=O	none (no result: FXN GAA850 act)
Oc1cccc(/C=C/c2ccc3cccc(O)c3n2)c1	none
CCN1C(=O)[C@H]2[C@@H](c3ccc(C)cc3)N3C(=O)N(c4cccc(F)c4)C(=O)[C@@]3(CC)[C@H]2C1=O	none
COc1ccc(OC)c(-c2cc(C(F)(F)F)c3c(n2)sc2c(O)cc(=O)[nH]c23)c1	EWS-Fli block 89 (no result: CFTR F508del cor) | DNA binding inactive
O=C1/C(=C\c2ccccc2)CN(C(=O)CCN2CCCCC2)C/C1=C/c1ccccc1	EWS-Fli block 80 | DNA binding inactive
C[C@@H]1CN([C@@H](C)CO)C(=O)c2cc(NC(=O)NC3CCCCC3)ccc2O[C@@H](C)CCCCO[C@H]1CN(C)C(=O)C1CCCCC1	none (no result: FXN GAA850 act)
O=C(Cc1ccccc1)Nc1cccc(N2C(=O)C=CC2=O)c1	FXN GAA850 act 9.0 (no result: PAX8 inh HTS) | GAA30 counter inactive | GAA850 confirm inactive
O=C(O)CCCCCCCCCCP(=O)(c1ccccc1)c1ccccc1	none
Oc1sc(C=Nc2ccccc2)c2ccccc12	FXN GAA850 act 8.2 (no result: CFTR F508del cor, EWS-Fli block) | GAA30 counter 125 | GAA850 confirm 42
O=C(N/N=C/c1ccccn1)c1ccc(Cl)c(Cl)c1	FXN GAA850 act 9.1 | GAA30 counter inactive | GAA850 confirm inactive
